High-throughput results (PubChem)
A selection: hits, their analogues and other compounds. The true share with any hit is near 7.8%.
HCV inhibitor: blocks hepatitis C virus | Potency, µM (top dose mostly 41.8 µM), inactives show top-dose activity change, negative = inhibition, most hits filed as inhibitors | Huh7.5.1 HCVcc-Cre infection, luciferase reporter, 44 h | hit rate 3.4% among 340,000; active means well fitted inhibition curve with a large enough effect; inconclusive means small, poorly fitted or top-dose-only effect, or another doubt; inactive means no such curve, though single readings can be large or run the other way; further: potency means the concentration at half of the fitted maximal effect
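Infectious HCVcc-Cre (~0.5 moi) was added to cells just after compound, with cells seeded 4 h earlier at 1,000 per well. Luciferase activity after 44 h culture reported infection; substrate was incubated 15 min at room temperature before reading.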
Marburg entry inh: blocks Marburg virus binding to or entry into cells; Potency, µM (series often up to 37.8 µM), for inactives: at the top dose activity change, negative = inhibition, actives largely listed as inhibitors; Marburg virus pseudotyped entry inhibition, cell reporter; hit rate 1.8% among 300,000; calls by dose curve; tested in HEK293 cells; further: potency means the concentration at half of the fitted maximal effect
Vaccinia Venus: inhibitors of vaccinia virus (Venus reporter); Vaccinia virus Venus reporter expression, fluorescence; Potency, µM (top dose mostly 36.5 µM), for inactives: at the highest dose activity change, negative = inhibition, usual class: inhibitors; hit rate 0.46% among 330,000; AID 720580; calls by dose curve; tested in A549 cells; further: potency means the concentration at half of the fitted maximal effect; nearly all actives have a fitted effect of over 30% in size
HCMV antiviral: inhibitors of human cytomegalovirus; HFF cells, HCMV-luciferase reporter, 72 h; hits give low values; AID 1259415; hit rate 4.5% among 410,000; activity change, negative = inhibition, % at 57.5 µM; in the data active means activity change below about -60%; inconclusive means no clear call, values can overlap the other calls; inactive means above about -39%
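Screen run at 2 compound doses on HFFs infected with reporter HCMV, MOI 1 PFU/cell. Luciferase activity from cell lysates at 72 h post infection gave inhibition relative to buffer-only and Salinomycin wells.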
Vaccinia mCherry: vaccinia inhibition (mCherry reporter); Vaccinia virus mCherry reporter infection, fluorescence; Potency, µM (doses to about 36.5 µM), inactives show top-dose activity change, negative = inhibition, actives largely listed as inhibitors; hit rate 0.63% among 310,000; calls by dose curve; tested in A549 cells; further: potency means the concentration at half of the fitted maximal effect; nearly all actives have a fitted effect of over 35% in size
Lassa entry inh: inhibitors of Lassa virus binding or cell entry; Potency, µM (highest dose often 37.9 µM), for inactives: top-dose activity change, negative = inhibition, hits mostly inhibitors; hit rate 1.2% among 300,000; Lassa virus pseudotype entry inhibition, cell reporter; calls by dose curve; tested in HEK293 cells; further: potency means the concentration at half of the fitted maximal effect; nearly all actives have a fitted effect of over 50% in size
An asterisk follows results filed as active; i = inactive; ? = inconclusive; . = not tested or not shown; [ ] = another dose, or the depositor's remark. On the % scale 0 is the no-effect control and ±100 the full control effect.

SMILES | HCV inhibitor | Marburg entry inh | Vaccinia Venus | HCMV antiviral | Vaccinia mCherry | Lassa entry inh
Cc1nnn(-c2nonc2N)c1C(=O)N/N=C/c1cccc2ccccc12 | ? | ? | -6% | -65* | i | -3%
O=C(COc1ccc(Cl)cc1Cl)Nc1ccccn1 | ? | ? | . | -80* | . | 0.52µM*
CCOC(=O)Cn1c(S(=O)(=O)Cc2cccc(F)c2)nc(-c2ccccc2)c1-c1ccccc1 | ? | 2.6µM* | . | ? | . | 7.3µM*
CCc1ccc(C2c3[nH]c4ccccc4c3CCN2C(=O)CN2CCN(CC)CC2)cc1 (stereo not given) | ? | 13µM* | -29% | 24 | ? | ?
COc1ccc(/C=C2\SC(=S)N(CCC(=O)NCCc3ccc(O)cc3)C2=O)cc1 | 1% | . | . | ? | . | .
NC(=O)c1cccc(-c2ccnc3c2CC(C(=O)Nc2cccc(Oc4ccccc4)c2)O3)c1 (stereo not given) | . | . | -12% | . | 8% | .
Oc1ccc(Cl)cc1-c1cc(-c2ccccc2)n[nH]1 | 10µM* | . | ? | 47 | ? | .
COc1ccccc1C(=O)Nc1ccc2nc(SCC(=O)N(C)c3ccccc3)sc2c1 | . | ? | ? | -65* | -28% | ?
CCc1nn(Cc2cccc(F)c2)c(=O)c2cc3cc(C)ccc3n12 | . | -3%[46.1 µM] | -7% | -5 | -20% | 11%[46.1 µM]
CCOc1ccc(N2C(=O)c3n[nH]c(-c4cccs4)c3C2c2cccc(F)c2)cc1 (stereo not given) | . | ? | -25% | -18 | -26% | ?
Cc1cccc(-n2c(-c3ccco3)nc3c(cnn3-c3ccccc3C)c2=O)c1 | . | ? | -12% | -11 | 0% | -15%[46.1 µM]
COc1cc(NS(=O)(=O)c2ccc3c(c2)CCN3S(C)(=O)=O)cc(OC)c1 | . | . | -13% | ? | ? | -21%[46.1 µM]
Fc1ccc(-n2nnc(-c3cccnc3)n2)cc1 | 1% | . | -7% | 49 | i | .
Cc1ccn2cc(-c3ccc4c(c3)NC(=O)CO4)nc2c1 | 1% | . | . | -84* | . | .
CCCn1c2ccccc2c2cnn(CC(=O)NCCc3ccc(OCC)c(OCC)c3)c(=O)c21 | . | . | -5% | -13 | i | 2%[46.1 µM]
CCCCCCn1c(=O)n2n(c1=O)[C@@H]1CN(S(=O)(=O)c3ccc(C)cc3)C[C@]1(O)[C@@H](OC(=O)NC1CC1)C2 | . | . | -24% | 7 | ? | .
Cc1cccc2nc(COc3ccc(Cl)c4cccnc34)cn12 | ? | -4%[46.1 µM] | -22% | -80* | -5% | ?
COc1ccc(Br)cc1C(=O)Nc1cccc2ncccc12 | 10µM* | ? | . | -39 | . | 17%
CCOC(=O)N1CCN(C(=O)CCN2C(=O)COc3ccccc32)CC1 | -22% | 13% | -5% | -62* | -12% | 8%
c1coc(-c2ccccc2CN2CCOc3ccc(CN4CCOCC4)cc3C2)c1 | . | . | -5% | . | -8% | .
Cc1nnc(C)n1/N=C\c1cc(Br)cc(Br)c1O | . | -10% | . | . | . | .
O=C1/C(=C/c2cccnc2)CCC/C1=C\c1cccnc1 | ? | ? | ? | -101* | ? | 7.1µM*
Oc1ccc(C(c2nnnn2CCc2ccccc2)N2CCN(c3nc4ccccc4s3)CC2)cc1 (stereo not given) | 13µM* | . | -6% | 0 | -11% | .
COc1ccc(C(CCN2CCOCC2)c2c(OC)cc(OC)c3ccc(=O)oc23)cc1 (stereo not given) | 2.8µM* | . | -10% | -19 | -21% | .
COc1ccc(C(=O)N2CCC(C(=O)c3ccc(F)cc3)CC2)cc1 | -3% | ? | -20% | -20 | -26% | -19%
SMILES | HCV inhibitor | Marburg entry inh | Vaccinia Venus | HCMV antiviral | Vaccinia mCherry | Lassa entry inh
Cc1cc2c(c(=O)n1Cc1ccccc1)[C@H]1O[C@](c3ccsc3)(Cc3cc(C#N)ccc31)O2 | . | 1%[14.2 µM] | . | . | . | .
CCC(C)n1c(=N)c(C(=O)NC2CCCCC2)cc2c(=O)n3cc(C)ccc3nc21 (stereo not given) | . | -4%[46.1 µM] | -22% | 2 | -23% | 21%[46.1 µM]
CCc1ccc2ncc3c(-c4ccc(F)cc4)nn(CC(=O)NCc4ccccc4)c3c2c1 | . | . | 4% | 17 | -3% | -2%[46.1 µM]
Cc1ccc(C(C)C)c2c1C(c1ccc3c(c1)OCO3)CC(=O)O2 (stereo not given) | 13µM* | . | -12% | -15 | ? | .
O=S(=O)(Oc1ccccc1)c1ccc(Cl)c(Cl)c1 | 8% | 1%[46.1 µM] | 4% | -5 | ? | 0%[46.1 µM]
COc1cc(C2CC(=O)c3c([nH]c(C(=O)OC4CCCC4)c3C)C2)cc(OC)c1OC (stereo not given) | . | ? | ? | -98* | ? | ?
CCOC(=O)c1cnc(-n2nc(C)cc2C)nc1NC | -13% | -7% | . | -8 | . | 10%
O=C(c1ccco1)N1CCN(C(=O)c2ccc(-c3ccccc3Cl)o2)CC1 | 22µM* | . | . | 0 | . | .
O=C(Cn1nnc(-c2ccccc2)n1)N/N=C/c1ccco1 | 13µM* | ? | -9% | -16 | -10% | 3%[46.1 µM]
COc1cccc(CNC(=S)NC2CCCC2)c1 | ? | -4% | -7% | -61* | -9% | 8%
Cc1nc(NCc2cnn(C)c2C)sc1-c1ccn(CC2COc3ccccc3O2)n1 (stereo not given) | . | . | -3% | . | -12% | .
O=C(c1ccccc1)N1CCC(c2nc3c(nnn3Cc3ccccc3Cl)c(=O)[nH]2)CC1 | 16% | -15% | -17% | 16 | i | ?
CC[n+]1ccc(/C=C/c2ccc(N(C)C)cc2)c2ccccc21 | 4.5µM* | ? | i | -99* | i | ?
Cc1cccc(-c2nc3c4ccccc4nc(N4CCN(c5cc(C)ccc5C)CC4)n3n2)c1 | . | 3%[46.1 µM] | -8% | 130 | -17% | .
O=C(CCCN1C(=O)/C(=C\c2ccccc2)SC1=S)N1CCOCC1 | ? | ? | ? | -99* | ? | -14%
FC(F)Oc1ccc(NC(=S)NC2CCSc3ccccc32)cc1 (stereo not given) | -19% | -29% | ? | -82* | -25% | -23%
COC(=O)c1sc2cccc(F)c2c1S(=O)(=O)Nc1ccc(N(C)C)cc1 | . | . | -6% | 14 | -6% | 29%[46.1 µM]
CC1CC(C)CC(C)C(O)C(C#N)=CC=CCC(C2CCCC2C(=O)O)OC(=O)CC(O)C(C)C1 (stereo not given) | ? | 0.45µM* | 1.1µM* | -97* | ? | 1.4µM*
